Measured values as given in PubChem BioAssay (NCI).
This is part of a sample that, as a whole, favours compounds with a hit. Of some 83,000 tested, about 20% had one in any assay.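 96-well plates, one dose, 48 hours. Percent growth reported; active if below 10.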 Activity calls are given as the source filed them.

Experiments:
Test in all cases: NCI-60 one-dose screen, 48 h (100 = growth as untreated, 0 = no growth, -100 = all killed)
Conditions in all cases: 10 µM unless noted
DU-145 prostate = tested on: DU-145 prostate
K-562 leukemia = tested on: K-562 leukemia
MALME-3M melanoma = tested on: MALME-3M melanoma
MDA-MB-231 breast = tested on: MDA-MB-231 breast
RXF 393 renal = tested on: RXF 393 renal
SF-268 CNS = tested on: SF-268 CNS
SF-295 CNS = tested on: SF-295 CNS
SF-539 CNS = tested on: SF-539 CNS
UACC-257 melanoma = tested on: UACC-257 melanoma
M14 melanoma = tested on: M14 melanoma

Measured: growth

COC1CC(C)C(OC)c2cc(O)cc(c2O)NC(=O)/C(C)=C/C=C\C(C)C(OC(N)=O)/C(C)=C\C(C)C1OC (configuration not stated)
active: DU-145 prostate -29.7% | K-562 leukemia -58.6% | RXF 393 renal -20.5% | SF-295 CNS -15.9% | SF-539 CNS 6.34%
inactive: MALME-3M melanoma 32.1% | MDA-MB-231 breast 32.4% | SF-268 CNS 63.1% | UACC-257 melanoma 14.4%

N#CC(I)CS(=O)(=O)c1ccccc1 (configuration not stated)
active: MALME-3M melanoma -22.4%
inactive: DU-145 prostate 100% | K-562 leukemia 80.6% | MDA-MB-231 breast 98.3% | RXF 393 renal 81.8% | SF-268 CNS 86.8% | SF-295 CNS 115% | SF-539 CNS 95.6% | UACC-257 melanoma 73.1%

CCCCCCCCc1cc(Cl)c(O)c(Cl)c1
inactive: DU-145 prostate 103% | K-562 leukemia 104% | MALME-3M melanoma 100% | MDA-MB-231 breast 103% | RXF 393 renal 113% | SF-268 CNS 98.5% | SF-295 CNS 113% | SF-539 CNS 99.5% | UACC-257 melanoma 104% | M14 melanoma 107%

O=Nc1ccc2ccccc2c1O
inactive: DU-145 prostate 94.3% | K-562 leukemia 80.9% | MALME-3M melanoma 63.4% | MDA-MB-231 breast 54.6% | RXF 393 renal 93.8% | SF-268 CNS 91.6% | SF-295 CNS 83% | SF-539 CNS 108% | UACC-257 melanoma 18.3%

Nc1nc(-c2ccccc2)nc(N)c1N=O
inactive: DU-145 prostate 88.8% | K-562 leukemia 31.7% | MALME-3M melanoma 91.3% | MDA-MB-231 breast 93.8% | RXF 393 renal 63.9% | SF-268 CNS 77.2% | SF-295 CNS 108% | SF-539 CNS 77.5% | UACC-257 melanoma 54.4% | M14 melanoma 67.3%

c1ccc2sc(SSN3CC4CCC(CC4)C3)nc2c1
active: RXF 393 renal -29.5%
inactive: DU-145 prostate 128% | K-562 leukemia 91.8% | MALME-3M melanoma 101% | MDA-MB-231 breast 101% | SF-268 CNS 122% | SF-295 CNS 108% | SF-539 CNS 94.9% | UACC-257 melanoma 120% | M14 melanoma 110%

COc1cc(/C=C/C(=O)CC(=O)/C=C/c2ccc(O)c(OC)c2)ccc1O
active: M14 melanoma 7.15%
inactive: DU-145 prostate 40.6% | K-562 leukemia 12.5% | MALME-3M melanoma 60.3% | MDA-MB-231 breast 82.3% | RXF 393 renal 20.3% | SF-268 CNS 44.9% | SF-295 CNS 102% | SF-539 CNS 14.8% | UACC-257 melanoma 53.6%

NC(=S)N/N=C/c1ncccc1O
active: RXF 393 renal 9.63% | SF-539 CNS -7.14% | M14 melanoma -56.2%
inactive: DU-145 prostate 12.7% | K-562 leukemia 24% | MALME-3M melanoma 54% | MDA-MB-231 breast 34.8% | SF-268 CNS 14.9% | SF-295 CNS 21.5% | UACC-257 melanoma 18.9%

CCNc1nnnn1CC
inactive: DU-145 prostate 109% | K-562 leukemia 109% | MALME-3M melanoma 116% | MDA-MB-231 breast 103% | RXF 393 renal 106% | SF-268 CNS 106% | SF-295 CNS 103% | SF-539 CNS 103% | UACC-257 melanoma 116% | M14 melanoma 104%

O=C(CCl)N(c1ccccc1)c1ccccc1
inactive: DU-145 prostate 110% | K-562 leukemia 105% | MALME-3M melanoma 98.6% | MDA-MB-231 breast 114% | RXF 393 renal 104% | SF-268 CNS 105% | SF-295 CNS 103% | SF-539 CNS 108% | UACC-257 melanoma 94.1% | M14 melanoma 95.9%

C/C=C/c1cc2c(c(=O)o1)C(=O)[C@@H](O)[C@H](C)O2
active: K-562 leukemia -4.98% | M14 melanoma -3.06%
inactive: DU-145 prostate 27.6% | MALME-3M melanoma 19.7% | MDA-MB-231 breast 90.1% | RXF 393 renal 52.7% | SF-268 CNS 88.4% | SF-295 CNS 96.1% | SF-539 CNS 87.7% | UACC-257 melanoma 86.7%

Cc1cc(I)nc2ccccc12
inactive: DU-145 prostate 120% | K-562 leukemia 108% | MALME-3M melanoma 114% | MDA-MB-231 breast 99.7% | RXF 393 renal 122% | SF-268 CNS 105% | SF-295 CNS 101% | SF-539 CNS 100% | UACC-257 melanoma 119% | M14 melanoma 111%

CCCN(CCC)C(=O)c1ccc(C)cc1
inactive: DU-145 prostate 109% | K-562 leukemia 109% | MALME-3M melanoma 100% | MDA-MB-231 breast 108% | RXF 393 renal 113% | SF-268 CNS 100% | SF-295 CNS 91.9% | SF-539 CNS 101% | UACC-257 melanoma 91.3% | M14 melanoma 95.2%

c1ccc(-c2cc3cc4ccccc4cn3c2)cc1
inactive: DU-145 prostate 101% | K-562 leukemia 64.3% | MALME-3M melanoma 91.3% | MDA-MB-231 breast 81.6% | RXF 393 renal 104% | SF-268 CNS 95.7% | SF-295 CNS 84.8% | SF-539 CNS 104% | UACC-257 melanoma 91.6% | M14 melanoma 94.7%

N#CCc1cccc2ccccc12
inactive: DU-145 prostate 123% | K-562 leukemia 103% | MALME-3M melanoma 110% | MDA-MB-231 breast 103% | RXF 393 renal 114% | SF-268 CNS 116% | SF-295 CNS 123% | SF-539 CNS 101% | UACC-257 melanoma 105% | M14 melanoma 109%

NC(=S)N/N=C\c1nccc2c(C(F)(F)F)cccc12
active: K-562 leukemia 5.11% | MALME-3M melanoma -10.4% | SF-268 CNS 5.75% | SF-295 CNS 7.98% | SF-539 CNS 0.339% | UACC-257 melanoma -23.9% | M14 melanoma -26.7%
inactive: DU-145 prostate 12% | MDA-MB-231 breast 49.1% | RXF 393 renal 16%

CC(CSc1n[nH]c(=S)s1)c1ccccc1 (configuration not stated)
inactive: DU-145 prostate 117% | K-562 leukemia 103% | MALME-3M melanoma 110% | MDA-MB-231 breast 103% | RXF 393 renal 118% | SF-268 CNS 109% | SF-295 CNS 106% | SF-539 CNS 119% | UACC-257 melanoma 112% | M14 melanoma 106%

c1ccc(-c2cccc(-c3ccccn3)n2)nc1
inactive: DU-145 prostate 17.8% | MDA-MB-231 breast 44.1% | RXF 393 renal 26.2% | SF-268 CNS 19.9% | SF-295 CNS 19.5%
active: K-562 leukemia 4.95% | MALME-3M melanoma 3.68% | SF-539 CNS 5.87% | UACC-257 melanoma -4.86% | M14 melanoma -17.8%

O=[N+]([O-])/C(=C/c1ccccc1)c1ccccc1
inactive: DU-145 prostate 106% | K-562 leukemia 98.3% | MALME-3M melanoma 98.7% | MDA-MB-231 breast 112% | RXF 393 renal 97.1% | SF-268 CNS 106% | SF-295 CNS 98.9% | SF-539 CNS 96% | UACC-257 melanoma 103% | M14 melanoma 101%

CCCCCCCCCCCCCCCCCC1=NCCCN1CCO
inactive: DU-145 prostate 108% | K-562 leukemia 100% | MALME-3M melanoma 97.4% | MDA-MB-231 breast 87.8% | RXF 393 renal 124% | SF-268 CNS 98.9% | SF-295 CNS 96% | SF-539 CNS 103% | UACC-257 melanoma 96.1% | M14 melanoma 99.7%

CCC(=O)c1cc([N+](=O)[O-])c(Br)s1
inactive: DU-145 prostate 105% | K-562 leukemia 44.5% | MALME-3M melanoma 90.5% | MDA-MB-231 breast 103% | RXF 393 renal 91% | SF-268 CNS 96.6% | SF-295 CNS 103% | SF-539 CNS 88.5% | UACC-257 melanoma 96.5% | M14 melanoma 71.6%

COc1cc2c(c(OC)c1OC)-c1ccc(NCc3ccccc3)c(=O)cc1[C@@H](NC(C)=O)CC2
active: DU-145 prostate 1.24% | K-562 leukemia 2.48% | MDA-MB-231 breast -3.82% | SF-295 CNS -36.2% | SF-539 CNS 0.134%
inactive: MALME-3M melanoma 40.3% | RXF 393 renal 51.8% | SF-268 CNS 25.3% | UACC-257 melanoma 63.4% | M14 melanoma 13.6%

CCC(C)(O)Cc1ccc(Cl)cc1 (configuration not stated)
inactive: DU-145 prostate 114% | K-562 leukemia 99.3% | MALME-3M melanoma 110% | MDA-MB-231 breast 95.7% | RXF 393 renal 101% | SF-268 CNS 106% | SF-295 CNS 94.6% | SF-539 CNS 104% | UACC-257 melanoma 108% | M14 melanoma 101%

S=C(S)OCN1CCOCC1
inactive: DU-145 prostate 86% | K-562 leukemia 77.3% | MALME-3M melanoma 87.5% | MDA-MB-231 breast 116% | RXF 393 renal 107% | SF-268 CNS 97.9% | SF-295 CNS 95.6% | SF-539 CNS 101% | UACC-257 melanoma 42.6% | M14 melanoma 77.4%

Clc1ccccc1C(c1ccccc1)(c1ccccc1)n1ccnc1
inactive: DU-145 prostate 60.1% | K-562 leukemia 17% | MALME-3M melanoma 39.7% | MDA-MB-231 breast 59.1% | RXF 393 renal 23.6% | SF-268 CNS 57.5% | SF-295 CNS 19% | SF-539 CNS 52% | UACC-257 melanoma 54.4% | M14 melanoma 31%

OC(c1cc2ccc(C(F)(F)F)cc2c2cc(C(F)(F)F)ccc12)C1CCCCN1 (configuration not stated)
active: DU-145 prostate -99.3% | K-562 leukemia -95% | MALME-3M melanoma -72.6% | MDA-MB-231 breast -79.1% | RXF 393 renal -79.6% | SF-268 CNS -81.7% | SF-295 CNS -96% | SF-539 CNS -88.1% | UACC-257 melanoma -86.4% | M14 melanoma -85.2%

COc1cccc2c1C(=O)c1c(O)c3c(c(O)c1C2=O)C[C@@](O)(C(=O)CO)C[C@@H]3OC1CC(OC(C)=O)C(OC(C)=O)C(C)O1 (some centres not stated)
active: DU-145 prostate -50.9% | K-562 leukemia -34.2% | MALME-3M melanoma -83% | MDA-MB-231 breast 9.19% | RXF 393 renal -31.3% | SF-268 CNS -22.3% | SF-295 CNS -30.2% | SF-539 CNS -34.4% | UACC-257 melanoma -27.7% | M14 melanoma -12.5%

CCCCCCCCCCCCCCCC[N+]1(C)CCCC1c1cccnc1 (configuration not stated)
inactive: DU-145 prostate 52.1% | K-562 leukemia 36.3% | MALME-3M melanoma 64.7% | MDA-MB-231 breast 30.8% | RXF 393 renal 45.3% | SF-268 CNS 29.6% | SF-295 CNS 42.2% | SF-539 CNS 33.3% | UACC-257 melanoma 75.9% | M14 melanoma 17.9%
